Measured values taken from PubChem BioAssay (EPA / NIEHS).
Records with an inconclusive call do not appear. A structure can be active in one record and inactive in another. Active and inactive are the calls of the source. The calls were made as follows: active = hit-call score of the fitted dose curve at least 0.9, where 1 is the maximum; inconclusive = response in the unintended direction; inactive = score below 0.9.

The molecules below were run against Cellular tumor antigen p53 (Homo sapiens) (UniProt P04637) (assay: TOX21_p53_BLA_p3_ratio: Tox21 HCT-116 p53 Agonism Beta-lactamase Assay, Ratio, Phase 3 (AID 2283596)).
Chain of Cellular tumor antigen p53 (Homo sapiens) (P04637 whole entry, looked up): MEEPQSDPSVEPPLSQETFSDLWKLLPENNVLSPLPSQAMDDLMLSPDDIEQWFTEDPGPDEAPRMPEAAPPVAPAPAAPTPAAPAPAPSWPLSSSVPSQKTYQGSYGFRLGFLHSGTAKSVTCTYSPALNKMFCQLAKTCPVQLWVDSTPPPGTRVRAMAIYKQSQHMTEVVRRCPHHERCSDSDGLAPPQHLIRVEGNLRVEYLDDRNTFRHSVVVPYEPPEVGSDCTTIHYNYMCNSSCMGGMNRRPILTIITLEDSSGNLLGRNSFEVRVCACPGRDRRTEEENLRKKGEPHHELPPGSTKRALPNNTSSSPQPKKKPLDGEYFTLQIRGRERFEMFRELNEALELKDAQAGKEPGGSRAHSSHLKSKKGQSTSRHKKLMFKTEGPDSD
Procedure, shortened: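 Cells were seeded at 4000/well, rested 5 h at 37C, then dosed with DMSO compound solutions (217-fold dilution) for 16 h. CCF4-AM substrate was loaded for 2 h at room temperature, and the 460/530 nm emission ratio was fitted for gain of signal versus DMSO.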
`CCCCCC=CCC(=O)OC` was tested, and the outcome was “inactive”. `CC1CCC(C(C)CS)CC1S` (stereo unspecified) was tested, and the outcome was “inactive”. In the case of `CCCCN`, the outcome is reported as “inactive”. With `CCCCCCCCCCCCN` the outcome was “inactive”. In the case of `CC(=O)OCCOC(C)=O`, the AC50 is reported as 87.2 µM (active) and the outcome is reported as “inactive”. In the case of `CC1CCC2CC1C2(C)C` (stereo unspecified), the outcome is reported as “inactive”. In the case of `C=C(C)[C@@H]1CC[C@@H](C)C[C@@H]1O`, the outcome is reported as “inactive”. In the case of `CCC(=O)OCCC(C)CCC=C(C)C` (stereo unspecified), the outcome is reported as “inactive”. `Cc1ccc(O)c(C(C)(C)C)c1` was tested, and the AC50 was 49.1 µM (active) and the outcome was “inactive”. For `C=C(C)C(=O)Nc1ccc(Cl)c(Cl)c1`, the AC50 was 56.1 µM (active) and the outcome was “inactive”. With `CC1(CO)CN(c2ccccc2)NC1=O` (stereo unspecified) the outcome was “inactive”. For `CCN(CC)CCOC(=O)c1ccc(N)cc1`, the outcome was “inactive”. `COC(=O)c1ccc(C)cc1` was tested, and the AC50 was 0.000353 µM (active) and the outcome was “inactive”. In the case of `CCCCCCCCCCN`, the outcome is reported as “inactive”. In the case of `NCCNCCN`, the outcome is reported as “inactive”. With `C[C@]12CC[C@H]3[C@@H](CCC4=CC(=O)CC[C@@]43C)[C@@H]1CC[C@@H]2C(=O)CO` the outcome was “inactive”. With `OC1OC[C@@H](O)[C@H](O)[C@H]1O` (stereo partly specified) the outcome was “inactive”. In the case of `O=C1OC2(c3cc(Br)c(O)c(Br)c3Oc3c2cc(Br)c(O)c3Br)c2c(Cl)c(Cl)c(Cl)c(Cl)c21`, the AC50 is reported as 50.7 µM (active) and the outcome is reported as “inactive”. `COC(C)CCO` (stereo unspecified) was tested, and the outcome was “inactive”. For `Cc1ccc(C(=O)c2cc(O)c(O)c([N+](=O)[O-])c2)cc1`, the outcome was “inactive”. In the case of `CNCCCC12CCC(c3ccccc31)c1ccccc12`, the outcome is reported as “inactive”. For `COCCCOc1ccnc(CS(=O)c2nc3ccccc3[nH]2)c1C` (stereo unspecified), the outcome was “inactive”. In the case of `c1ccc2c(c1)c1cccc3ccc4cccc2c4c31`, the AC50 is reported as 60.5 µM (active) and the outcome is reported as “inactive”. In the case of `CCCCCCCCC=O`, the outcome is reported as “inactive”. For `Cc1ccc(Nc2ccc(O)c3c2C(=O)c2ccccc2C3=O)cc1`, the outcome was “inactive”.
